The values below come from the supplement of paper PMC10849652.

The full data set covers some 7,900 targets. This sample favours those with a hit. About 0.6% of all pairs of compound and target were hits.

UniProt P98173, sequence (P98173 whole entry, looked up): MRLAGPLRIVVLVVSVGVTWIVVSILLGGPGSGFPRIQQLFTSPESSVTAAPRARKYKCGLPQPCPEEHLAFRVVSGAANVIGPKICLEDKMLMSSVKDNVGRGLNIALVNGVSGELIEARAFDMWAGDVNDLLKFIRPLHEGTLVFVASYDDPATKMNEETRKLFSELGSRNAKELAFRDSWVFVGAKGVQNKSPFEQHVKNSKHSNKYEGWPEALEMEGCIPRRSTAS
UniProt O60911, sequence (O60911 whole entry, looked up): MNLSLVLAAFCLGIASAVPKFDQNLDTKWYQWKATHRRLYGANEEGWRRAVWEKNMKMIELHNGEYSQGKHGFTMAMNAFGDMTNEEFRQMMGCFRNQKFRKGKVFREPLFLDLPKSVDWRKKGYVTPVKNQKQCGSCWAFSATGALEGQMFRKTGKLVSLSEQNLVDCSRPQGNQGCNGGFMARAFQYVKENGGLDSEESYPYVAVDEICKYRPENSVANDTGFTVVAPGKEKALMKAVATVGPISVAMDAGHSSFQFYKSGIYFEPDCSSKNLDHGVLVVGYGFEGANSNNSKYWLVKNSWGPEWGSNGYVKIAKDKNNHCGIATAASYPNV
UniProt Q04637, sequence (Q04637 whole entry, looked up): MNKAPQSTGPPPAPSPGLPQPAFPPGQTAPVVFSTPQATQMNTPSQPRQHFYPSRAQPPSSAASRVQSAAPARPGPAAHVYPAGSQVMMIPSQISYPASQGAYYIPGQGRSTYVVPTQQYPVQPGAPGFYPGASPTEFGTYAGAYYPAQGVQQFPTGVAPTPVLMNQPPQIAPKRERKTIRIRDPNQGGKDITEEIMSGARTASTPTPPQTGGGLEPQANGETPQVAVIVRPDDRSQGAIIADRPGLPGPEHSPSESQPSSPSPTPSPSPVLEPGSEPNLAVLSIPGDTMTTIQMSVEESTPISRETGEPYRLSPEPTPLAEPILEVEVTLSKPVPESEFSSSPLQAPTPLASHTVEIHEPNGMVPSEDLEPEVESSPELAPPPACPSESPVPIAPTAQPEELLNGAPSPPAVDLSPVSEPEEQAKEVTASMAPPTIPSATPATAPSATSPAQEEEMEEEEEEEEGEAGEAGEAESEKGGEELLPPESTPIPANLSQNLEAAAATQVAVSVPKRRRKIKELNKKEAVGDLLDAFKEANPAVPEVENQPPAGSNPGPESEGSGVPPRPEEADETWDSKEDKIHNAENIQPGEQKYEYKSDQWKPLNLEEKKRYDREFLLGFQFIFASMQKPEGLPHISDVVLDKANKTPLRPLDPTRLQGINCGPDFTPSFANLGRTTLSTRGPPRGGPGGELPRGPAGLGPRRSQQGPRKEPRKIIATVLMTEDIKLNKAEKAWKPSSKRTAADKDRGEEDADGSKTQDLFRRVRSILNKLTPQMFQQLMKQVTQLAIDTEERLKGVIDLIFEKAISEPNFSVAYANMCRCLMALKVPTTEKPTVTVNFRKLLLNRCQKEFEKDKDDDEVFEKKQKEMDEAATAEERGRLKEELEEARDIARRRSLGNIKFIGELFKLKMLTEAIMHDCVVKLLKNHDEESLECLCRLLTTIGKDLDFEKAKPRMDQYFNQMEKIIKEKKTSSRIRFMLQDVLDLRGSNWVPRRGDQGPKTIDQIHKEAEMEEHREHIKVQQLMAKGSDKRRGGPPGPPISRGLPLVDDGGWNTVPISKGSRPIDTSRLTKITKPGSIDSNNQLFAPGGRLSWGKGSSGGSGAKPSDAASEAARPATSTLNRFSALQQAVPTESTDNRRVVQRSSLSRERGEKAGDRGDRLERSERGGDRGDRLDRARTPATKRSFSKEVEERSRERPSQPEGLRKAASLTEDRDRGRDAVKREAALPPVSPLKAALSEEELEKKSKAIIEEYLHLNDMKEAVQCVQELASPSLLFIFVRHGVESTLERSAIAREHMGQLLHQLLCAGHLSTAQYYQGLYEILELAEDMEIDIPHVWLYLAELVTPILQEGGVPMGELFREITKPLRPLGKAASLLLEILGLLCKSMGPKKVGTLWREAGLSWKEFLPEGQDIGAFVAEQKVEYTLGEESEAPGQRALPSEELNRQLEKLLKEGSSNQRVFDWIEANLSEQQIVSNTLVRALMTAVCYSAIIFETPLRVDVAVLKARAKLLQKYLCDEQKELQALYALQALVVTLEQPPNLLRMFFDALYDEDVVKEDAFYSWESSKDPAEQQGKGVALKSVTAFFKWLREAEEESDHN
UniProt Q9NZN4, sequence (Q9NZN4 whole entry, looked up): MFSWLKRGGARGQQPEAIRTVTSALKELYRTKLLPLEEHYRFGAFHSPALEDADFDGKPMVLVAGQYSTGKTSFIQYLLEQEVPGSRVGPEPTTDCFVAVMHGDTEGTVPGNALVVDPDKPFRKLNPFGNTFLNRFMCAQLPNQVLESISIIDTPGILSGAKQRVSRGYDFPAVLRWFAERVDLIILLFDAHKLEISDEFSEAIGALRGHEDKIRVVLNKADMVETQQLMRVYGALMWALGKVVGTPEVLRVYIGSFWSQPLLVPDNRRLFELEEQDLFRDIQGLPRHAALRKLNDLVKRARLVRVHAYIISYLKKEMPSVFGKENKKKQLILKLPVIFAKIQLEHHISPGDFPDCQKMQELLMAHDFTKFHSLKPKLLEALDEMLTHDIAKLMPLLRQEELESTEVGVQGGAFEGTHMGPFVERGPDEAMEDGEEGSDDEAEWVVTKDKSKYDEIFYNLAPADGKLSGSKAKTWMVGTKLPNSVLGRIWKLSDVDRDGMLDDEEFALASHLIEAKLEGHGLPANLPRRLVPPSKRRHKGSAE
UniProt Q9UBM7, sequence (Q9UBM7 whole entry, looked up): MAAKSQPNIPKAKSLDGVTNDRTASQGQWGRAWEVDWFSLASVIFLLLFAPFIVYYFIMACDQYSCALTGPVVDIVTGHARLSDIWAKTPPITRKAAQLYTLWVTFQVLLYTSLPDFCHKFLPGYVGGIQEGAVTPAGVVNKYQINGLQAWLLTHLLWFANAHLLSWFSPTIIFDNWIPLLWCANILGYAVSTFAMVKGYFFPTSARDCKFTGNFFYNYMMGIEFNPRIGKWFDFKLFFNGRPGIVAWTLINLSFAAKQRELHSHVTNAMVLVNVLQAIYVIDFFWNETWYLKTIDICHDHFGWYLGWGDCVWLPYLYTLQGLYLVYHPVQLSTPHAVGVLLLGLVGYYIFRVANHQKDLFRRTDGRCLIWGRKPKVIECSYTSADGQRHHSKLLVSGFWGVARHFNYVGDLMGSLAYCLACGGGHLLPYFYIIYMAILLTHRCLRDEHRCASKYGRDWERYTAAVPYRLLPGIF
UniProt Q86UK5, sequence (Q86UK5 whole entry, looked up): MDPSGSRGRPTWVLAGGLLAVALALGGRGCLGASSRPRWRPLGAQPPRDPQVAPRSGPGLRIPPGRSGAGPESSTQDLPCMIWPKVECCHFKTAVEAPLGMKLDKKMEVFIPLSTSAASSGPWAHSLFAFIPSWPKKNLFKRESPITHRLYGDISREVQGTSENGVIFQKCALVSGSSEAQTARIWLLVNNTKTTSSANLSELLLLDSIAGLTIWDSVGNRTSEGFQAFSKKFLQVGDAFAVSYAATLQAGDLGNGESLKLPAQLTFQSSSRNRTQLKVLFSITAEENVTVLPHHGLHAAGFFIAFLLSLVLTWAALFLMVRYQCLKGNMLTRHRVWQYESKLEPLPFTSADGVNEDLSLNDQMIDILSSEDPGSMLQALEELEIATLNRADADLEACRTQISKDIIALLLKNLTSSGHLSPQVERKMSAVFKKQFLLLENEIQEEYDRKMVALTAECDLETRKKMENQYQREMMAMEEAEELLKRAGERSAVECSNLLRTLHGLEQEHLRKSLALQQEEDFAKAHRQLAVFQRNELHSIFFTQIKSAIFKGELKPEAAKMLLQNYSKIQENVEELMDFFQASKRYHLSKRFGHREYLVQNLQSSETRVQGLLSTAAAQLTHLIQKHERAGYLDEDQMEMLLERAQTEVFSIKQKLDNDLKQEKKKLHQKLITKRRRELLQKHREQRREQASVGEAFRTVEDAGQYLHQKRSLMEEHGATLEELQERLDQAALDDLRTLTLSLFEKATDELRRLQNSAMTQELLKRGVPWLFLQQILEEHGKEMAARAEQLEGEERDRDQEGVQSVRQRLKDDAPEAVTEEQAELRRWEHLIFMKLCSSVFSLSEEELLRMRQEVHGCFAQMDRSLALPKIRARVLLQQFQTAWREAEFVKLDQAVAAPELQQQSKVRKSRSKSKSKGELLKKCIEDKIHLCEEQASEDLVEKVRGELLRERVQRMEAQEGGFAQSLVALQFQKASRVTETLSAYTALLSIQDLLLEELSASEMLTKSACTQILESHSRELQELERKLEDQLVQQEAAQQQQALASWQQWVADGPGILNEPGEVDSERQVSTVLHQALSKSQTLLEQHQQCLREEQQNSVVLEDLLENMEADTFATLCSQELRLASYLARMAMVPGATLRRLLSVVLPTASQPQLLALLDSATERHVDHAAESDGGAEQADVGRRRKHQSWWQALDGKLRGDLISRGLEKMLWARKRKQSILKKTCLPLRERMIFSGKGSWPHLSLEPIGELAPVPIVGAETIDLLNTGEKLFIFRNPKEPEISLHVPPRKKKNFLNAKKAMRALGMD
UniProt Q96LJ7, sequence (Q96LJ7 whole entry, looked up): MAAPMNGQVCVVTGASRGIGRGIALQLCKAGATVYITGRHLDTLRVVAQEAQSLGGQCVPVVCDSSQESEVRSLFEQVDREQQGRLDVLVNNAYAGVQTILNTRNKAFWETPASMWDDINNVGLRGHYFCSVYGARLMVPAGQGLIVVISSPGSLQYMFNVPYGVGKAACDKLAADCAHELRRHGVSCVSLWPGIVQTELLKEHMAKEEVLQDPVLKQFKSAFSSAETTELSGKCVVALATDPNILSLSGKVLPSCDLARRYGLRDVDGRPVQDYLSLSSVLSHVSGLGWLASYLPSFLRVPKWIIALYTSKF
UniProt P06730, sequence (P06730 whole entry, looked up): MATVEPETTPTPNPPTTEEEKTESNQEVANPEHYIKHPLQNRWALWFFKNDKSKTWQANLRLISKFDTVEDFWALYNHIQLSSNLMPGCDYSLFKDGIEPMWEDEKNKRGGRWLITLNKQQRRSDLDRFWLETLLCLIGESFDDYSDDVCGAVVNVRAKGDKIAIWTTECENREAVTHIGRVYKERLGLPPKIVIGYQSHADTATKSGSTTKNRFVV

Compound in the test: COC(=O)[C@H](CCSC)NC(=O)C1=C(C=C(C=C1)NC[C@H](CS)N)C2=CC=CC=C2
In words: log2 fold change, soluble protein after heating vs DMSO (PISA); higher = thermal stabilisation; K562 cells, 10 uM, 30 min; active = over 0.2 and 3.5 SD of the protein, either way, in both replicates (recomputed). In a few lines: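 Aliquots of K562 cells (2×10^6 cells/mL) treated with 10 μM compound for 30 min were heated for 3 min over 48°C-58°C. After pooling and extraction in PBS with 0.5% NP-40 at 4°C, soluble protein from a 21,000xg, 90 min spin was quantified by TMTpro 16plex LC-MS/MS with channel sums equalised. Thermal stability is expressed against control samples, from duplicates, as a log2 fold change.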
On to CYFIP1 (UniProt Q7L576), for which the log2 fold change is -0.013 (inactive).
In the case of ERCC6 (UniProt Q03468) it was 0.055 (inactive); in that of DHX40 (UniProt Q8IX18), -0.039 (inactive).
In the case of EEF1AKNMT (UniProt Q8N6R0) it was -0.182 (inactive).
DHPS (UniProt P49366): the log2 fold change was -0.011 (inactive).
As for DHRS1 (UniProt Q96LJ7), the log2 fold change is -0.116 (inactive).
In the case of CTSV (UniProt O60911) it was 0.02 (inactive).
On to DHCR7 (UniProt Q9UBM7), for which the log2 fold change was -0.048 (inactive).
Turning to EIF4G1 isoform 8 (UniProt Q04637), the log2 fold change is -0.05 (inactive).
Take FAM3A (UniProt P98173): the log2 fold change was -0.041 (inactive).
With CTNNB1 (UniProt P35222), the log2 fold change is -0.015 (inactive).
In the case of EIF3J (UniProt O75822) it was -0.029 (inactive); in that of EVC2 (UniProt Q86UK5), 0.073 (inactive).
In the case of EIF4E isoform 2 (UniProt P06730) it was -0.072 (inactive); in that of EGLN1 (UniProt Q9GZT9), 0.002 (inactive); in that of EHD2 (UniProt Q9NZN4), -0.061 (inactive).
